As a reminder, the % Inhibition is the relative decrease from the control value, in per cent.

Hit rate of the full screen: of about 4,800 compounds, about 420 (8.8%) showed an effect of 50% or more. The list comes from a sample in which strong results are over-represented; it also holds similar structures and randomly drawn compounds.

Here are results for 63 compounds from ChEMBL document CHEMBL4888484, “Replenishing the malaria drug discovery pipeline: Screening and hit evaluation of the MMV Hit Generation Library 1 (HGL1) against asexual blood stage Plasmodium falciparum ,using a nano luciferase reporter read-out” (2022).

This test deals with Plasmodium falciparum. Briefly: Confirmatory screen in NF54 nanoGlo assay, in single point, at 2uM, 72h. The test is classed as functional, Erythrocyte. The following applies: timepoint 72 hour.
As to `CCc1ccc(CS(=O)(=O)NC(=O)c2cn3ccnc3s2)cc1`, the “% Inhibition” value is reported as 6%.
On to `CCOc1ccc(-[n+]2cc(-c3ccccc3)n3c2CCC3)cc1`, for which the “% Inhibition” value was 80%.
For the compound `O=C(CN1CCOC2CCCCC21)N1CCOC2CCCCC21` (stereo not drawn), the “% Inhibition” value is given as -9%.
Turning to `Cc1nn(Cc2ccccc2)c2nc(C3CC3)cc(C(=O)N3CCOCC3)c12`, the “% Inhibition” value is given as 3%.
In the case of `Cc1ccc(-c2nn[nH]n2)cc1-n1cccn1` it was -2%.
For the compound `CC(=O)Nn1ccc2nc(N3CCOCC3)ncc2c1=O`, the “% Inhibition” value is on record as -7%.
Then `COc1cccc(C(=O)Nc2noc(-c3cccc(OC)c3)c2-c2ccc(Cl)cc2)c1`, with -11%; and `CCOC(=O)c1ccc(N2CCN(Cc3ccccc3)CC2)c(NC(=O)COc2ccc(Cl)cc2C)c1`, with -4%.
Then `Cn1c(=O)c2c(ncn2CC(=O)N(Cc2ccccc2)C2CC2)n(C)c1=O`, with -4%; and `CCN(CC(=O)Nc1ccccc1OC)C(=O)c1ccc(S(=O)(=O)N2CCOCC2)cc1`, with 10%; and `COC1(C)CC(NC(=O)C(C(C)C)N2CCCS2(=O)=O)C1(C)C` (stereo not drawn), with -9%.
In the case of `CC(C)N(C)CCOC(=O)c1ccccc1Cl` it was -1%.
Turning to `CCS(=O)(=O)N1CCN(c2nc(Cc3ccc(C)cc3)nc3c2c(C)nn3-c2ccccc2)CC1`, the “% Inhibition” value is listed as -3%.
In the case of `O=C(Cc1cccs1)Nc1ncc(Cc2ccccc2)s1` it was 4%.
Then `COc1cc(C(=O)N2CCN(c3ccccc3)CC2)cc2occc12`, with -2%; and `CCOCCC1(CNC(=O)c2cc(C)n[nH]2)CCC1`, with -1%.
Then `Clc1ccc(NC2(c3noc([C@@H]4CCCCO4)n3)CCC2)cc1`, with 5%.
Consider `COc1ccc(-c2noc(Cn3c(=O)c4ccccc4n(CC(=O)Nc4cc(C)ccc4C)c3=O)n2)cc1`, for which the “% Inhibition” value came to 0%.
In the case of `CCC(C)(CC)[C@@](O)(C#CC[N+]1(Cc2ccccc2)CCCCC1)c1ccccc1` it was 7%; in that of `O=S(=O)(Nc1cccc2cccnc12)c1cccs1`, 60%.
In the case of `Cc1cccc2c(-c3cc(N)nc(N)n3)c[nH]c12`, the “% Inhibition” value turned out to be 85%.
`O=C(NCCN1CCCC1)c1ccc2c(c1)OCCO2`: the “% Inhibition” value turned out to be -12%.
On to `Cc1ccc(S(=O)(=O)Cc2nc(-c3ccc(C(=O)NCc4ccc(C)o4)cc3)oc2C)cc1`, for which the “% Inhibition” value is listed as -18%.
Then `COc1ccc(CCc2n[nH]c(NC(=O)CCc3c[nH]c4ccccc34)n2)cc1OC`, with 14%; and `Cc1nccn1-c1cc(CNC(=O)[C@H]2CCCN(S(=O)(=O)c3cccs3)C2)ccn1`, with 2%.
`Cc1ccc(S(=O)(=O)Cc2nc(-c3ccc(C(=O)NCc4ccccc4C)cc3)oc2C)cc1`: the “% Inhibition” value is given as -13%.
Consider `CC(C)c1cc(=O)n(Cc2ccccc2Cn2cnc(C(C)C)cc2=O)cn1`, for which the “% Inhibition” value turned out to be -3%.
For the compound `Cc1cc2nc(C)c(=O)n(CCC(=O)NCCCN(C)C3CCCCC3)c2cc1C`, the “% Inhibition” value is recorded as 0%.
Then `N#C[C@@H](C(=O)NCc1cccnc1)c1nc(-c2ccccc2)cs1`, with -1%; and `CC(C(=O)Nc1ncccn1)N1CCCC1Cn1cccn1` (stereo not drawn), with -4%.
In the case of `CCCC[C@H](CC)C(=O)Nc1ccccc1C` it was 7%; in that of `CC(C)c1cccc(CN2C(=O)N[C@]3(CC(C)(C)OC3(C)C)C2=O)n1`, -6%; in that of `Cc1cnn(Cc2cc(C(=O)N(C)Cc3nc4ccccc4n3C)no2)c1`, -6%.
In the case of `Cc1cccc(NC(=O)CS(=O)(=O)Cc2cc(Cl)cc3c2OCOC3)c1C` it was -10%; in that of `Cc1ccccc1NC(=O)N1CCN(C(=O)c2nonc2N)CC1`, -7%.
Take `CC1CC(NS(=O)(=O)CCCC(F)(F)F)CCN1` (stereo not drawn): the “% Inhibition” value is recorded as -4%.
In the case of `c1cc(Cn2cnc3c2CCCC3)cs1` it was -15%.
For the compound `CC1CCC(NC(=O)C(c2ccccc2)c2ccccc2)CC1` (stereo not drawn), the “% Inhibition” value is 10%.
In the case of `CC(C)C[C@H](N)C(=O)N1CC2CCCCC2C1` (stereo partly drawn) it was -3%.
In the case of `COc1ccc(-c2nc(N)s[n+]2-c2ccccc2)cc1` it was -2%; in that of `Cc1nn2c(C(F)F)cc(-c3ccc4c(c3)OCO4)nc2c1Cl`, -5%; in that of `COC(=O)[C@]1(C)CN(C(=O)NCc2cc(C#N)ccc2F)C[C@H]1C`, 7%.
As to `CC(=O)Nc1ccc(C)cc1S(=O)(=O)N1CC=C(c2c(C)n(Cc3ccccc3C)c3ccccc23)CC1`, the “% Inhibition” value was found to be 91%.
Turning to `Cc1ccc(-c2nc3c(c(=O)n2CC(=O)NC[C@H]2CCCO2)CCN(Cc2ccccc2)C3)cc1`, the “% Inhibition” value is given as -9%.
Then `CCOc1cc(Cl)ccc1C(=O)NC1CCN(C[C@H]2CCOC2)CC1`, with 1%; and `CCc1c(NC(=O)[C@@H](C)C2CC2)nnn1CCc1ccc(OC)cc1`, with -1%.
As for `C=CCNC(=S)NS(=O)(=O)c1ccc(Cl)cc1`, the “% Inhibition” value was found to be 3%.
Then `CC[C@H]1Cn2c(C(=O)NCc3cccs3)cc3c(Cl)ccc(c32)O1`, with -4%.
Consider `CCN(CC)C(=O)c1cnc2snc(C)c2c1N1CCC(C(=O)Nc2c(C)cc(C)cc2C)CC1`, for which the “% Inhibition” value was found to be 57%.
Take `CC(C)(C)OC(=O)NCc1ccccc1O`: the “% Inhibition” value was 1%.
Regarding `COc1ccc(OC)c([C@H](C)NC(=O)N2CCS(=O)(=O)CC2)c1`, the “% Inhibition” value was -3%.
Regarding `CCCNC(=O)C[C@H](C)CC(=O)NCCc1ccc(OC)c(OC)c1`, the “% Inhibition” value is 4%.
Then `COc1cccc(CNCCN2CCOCC2)c1OCc1ccc(Cl)cc1Cl`, with 7%; and `Cc1cnccc1NCCNC1CCN(c2ccc3c(c2)CCC3)CC1`, with 72%; and `Cc1cc(NC(=O)c2occc2-c2ccccc2)sn1`, with -2%.
In the case of `O=C(N[C@H](c1ccccc1)C1CC1)c1cccnc1O`, the “% Inhibition” value is listed as -9%.
Then `C#Cc1cc(C(F)(F)F)cc(C#N)c1N`, with 5%.
Then `Cc1cccc(OC[C@@H](O)Cn2cnc(C)c(C)c2=O)c1`, with 5%; and `Cn1ccnc1CN1CCC[C@@](O)(CNS(=O)(=O)c2cccs2)CC1`, with -10%; and `COc1ccc2oc(-c3ccc(CNC(=O)c4ccccc4)cc3)nc2c1`, with -5%.
With `CC1CC(C(=O)Nc2[nH]c(=O)ncc2F)CC(C)(C)C1` (stereo not drawn), the “% Inhibition” value was determined as 92%.
In the case of `COc1cc(OC)c(NC(=O)COc2ccccc2-c2nc3ccccc3s2)cc1Cl` it was 0%; in that of `COc1cc(OC)nc(-n2nc(C)cc2C(=O)Nc2ccc(Cl)cc2)n1`, 10%.
